In PubChem BioAssay (NCATS):
Results filed as inconclusive are left out. Active and inactive are the calls of the source. Calls come from the whole dose curve; as a rule, active = well fitted inhibition curve with a large enough effect; inconclusive = small, poorly fitted or top-dose-only effect; inactive = flat fitted curve, though single readings scatter. Where a SMILES comes first, the peptide text is derived from it. [ ]: non-standard residue; d: D form. ξ: configuration not given here. ξTyr(βOH) = NC(C(=O)O)C(O)c1ccc(O)cc1

Experiments:
Test in all cases: Cytotoxic Profiling of Annotated Libraries Using Quantitative High-Throughput Screening (AID 1296008); note: nearly all actives have a fitted effect of over 60% in size
Details in all cases: Five cell lines viability, CellTiter-Glo ATP luminescence, 48-72 h; max response: hits give low values
CRL-7250 = normal cell line; tested on: CRL-7250
Outline: (§1)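 Cells exposed to compounds for 48 or 72 hr at 37 degrees Celsius. Viability read as ATP-coupled luminescence with CellTiter-Glo after 10 min at room temperature.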

HEK293 = tested on: HEK293
Outline: as §1

HaCat = tested on: HaCat
Outline: as §1

KB-3-1 = tested on: KB-3-1
Outline: as §1

NIH3T3 = tested on: NIH3T3
Outline: as §1

Measured: max response
% is set by controls: 0 for no effect and ±100 for the full control effect.

COC(O)(CC(C)C)C1Oc2cc(C)[nH]c(=O)c2O1 (stereo not given)
inactive: CRL-7250 | HEK293 0.893% | HaCat | KB-3-1 6.46% | NIH3T3 3.8%

CCC1=C(C)C(=O)C(C)CC12C(=O)CCC2C(=O)O (stereo not given)
inactive: CRL-7250 -4.23% | HEK293 -5.13% | HaCat | KB-3-1 0.468% | NIH3T3

CC(O)C(O)/C=C/C=C/C(=O)O[C@@H]1C=C(C(=O)O)[C@](O)(CO)[C@@]2(C)CCCC(C)(C)[C@H]12 (stereo not given in full)
inactive: CRL-7250 -15.6% | HEK293 -10.2% | HaCat | KB-3-1 4.17% | NIH3T3

CCCc1[nH]nc2c1C(c1cc(Cl)cc(Cl)c1O)C(C#N)=C(N)O2 (stereo not given)
inactive: CRL-7250 -0.63% | HEK293 -17.1% | HaCat | KB-3-1 | NIH3T3

COc1ccc(CCC(=O)O)c(O[C@@H]2O[C@H](CO)[C@@H](O)[C@H](O)[C@H]2O)c1
inactive: CRL-7250 | HEK293 -2.75% | HaCat 3.93% | KB-3-1 -5.8% | NIH3T3

CC(C)CC(=O)OC[C@@]1(O)C[C@@]23CC[C@H]4[C@@](C)(CCC[C@@]4(C)C(=O)O)[C@@H]2CC[C@@H]1C3
inactive: CRL-7250 | HEK293 1.06% | HaCat -4.56% | KB-3-1 4.98% | NIH3T3

COc1c(O)cc2c(c1O)C(=O)O[C@H](C)[C@H]2O
inactive: CRL-7250 | HEK293 -6.03% | HaCat | KB-3-1 4.43% | NIH3T3

CC1=CCC2C(C)(C)CCCC2(C)C1CC12OC1C(O)C(CO)=CC2O (stereo not given)
inactive: CRL-7250 3.52% | HEK293 -6.22% | HaCat -4.23% | KB-3-1 9.42% | NIH3T3

Cc1cccc(-c2nn3c(c2-c2ccnc4ccc(C(N)=O)cc24)CCC3)n1
inactive: CRL-7250 1.85% | HEK293 3.73% | HaCat | KB-3-1 | NIH3T3 -5.67%

OCC1=C[C@@H](O)[C@@H]2C=CO[C@@H](O[C@@H]3O[C@H](CO)[C@@H](O)[C@H](O)[C@H]3O)[C@H]12
inactive: CRL-7250 -1.82% | HEK293 0.828% | HaCat | KB-3-1 | NIH3T3 4.6%

C/C=C(\C)C(=O)OC[C@H]1O[C@@H](O[C@H]2[C@@H](O[C@H]3O[C@H](COC(=O)/C(C)=C/C)[C@@H](O)[C@H](O)[C@H]3O[C@@H]3O[C@H](CO)[C@@H](O)[C@H](OC(=O)/C(C)=C/C)[C@H]3O)O[C@H](COC(=O)/C(C)=C/C)[C@@H](O)[C@@H]2O)[C@H](O)[C@@H](O)[C@@H]1O
inactive: CRL-7250 -2.42% | HEK293 -5.26% | HaCat 2.69% | KB-3-1 | NIH3T3

COc1cc(C(CO)CO[C@@H]2O[C@H](CO)[C@@H](O)[C@H](O)[C@H]2O)ccc1O (stereo not given in full)
inactive: CRL-7250 -15.6% | HEK293 | HaCat -35.5% | KB-3-1 5.97% | NIH3T3 -7.99%

CC(C)=CC[C@H]1O[C@]2(O)C([C@H]3CCC4[C@@]5(C)CC[C@H](O[C@@H]6O[C@H](CO)[C@H](O)[C@H](O[C@@H]7O[C@H](CO)[C@@H](O)[C@H](O)[C@H]7O)[C@H]6O[C@@H]6O[C@@H](C)[C@H](O)[C@@H](O)[C@H]6O)C(C)(C)C5CC[C@@]4(C)[C@]3(C)[C@H]2O)[C@@]1(C)O (stereo not given in full)
inactive: CRL-7250 0.206% | HEK293 2.46% | HaCat | KB-3-1 9.9% | NIH3T3 0.989%

COc1c2c(c(C)c3c1C(=O)OC3)OC1(C)CC(O)C34OC(OC)(CCC3(C)C1C2)OC4(C)CO (stereo not given)
inactive: CRL-7250 | HEK293 -8.39% | HaCat 2.59% | KB-3-1 | NIH3T3

C=C1C2CCC3C(CCC4[C@@]3(C)CCC[C@@]4(C)C(=O)O)(C2)[C@@H]1OC(=O)/C(C)=C\C (stereo not given in full)
inactive: CRL-7250 -44.5% | HEK293 -104% | HaCat -0.634% | KB-3-1 2.48% | NIH3T3

C/C=C(\C)C1C(C)=CC2CCC(OS(=O)(=O)O)C(C)C2C1/C=C/C=C/C(=O)O (stereo not given)
inactive: CRL-7250 | HEK293 | HaCat -12.6% | KB-3-1 7.13% | NIH3T3 -0.702%

CC(=O)NC(C(=O)OC1CCC(C)(C)C2CC=C3C(=O)OCC3C12C)C(C)C (stereo not given)
inactive: CRL-7250 | HEK293 -2.64% | HaCat | KB-3-1 | NIH3T3 4.96%

CC1(C)CCC2(C(=O)O)CCC3(C)C(=CCC4C5(C)CCC(O)C(C)(CO)C5C(O)CC43C)C2C1 (stereo not given)
inactive: CRL-7250 -7.98% | HEK293 4.6% | HaCat | KB-3-1 4.19% | NIH3T3

C=C1CCC[C@]2(C)CC[C@@](O)(C(=C)C(=O)O)C[C@@H]12
inactive: CRL-7250 -0.228% | HEK293 -21.6% | HaCat | KB-3-1 -4.38% | NIH3T3 -3.81%

CCC(C)(C)C1CCc2c(sc(NC(=O)c3ccc(Br)cc3)c2C#N)C1 (stereo not given)
inactive: CRL-7250 -2.34% | HEK293 2.37% | HaCat | KB-3-1 | NIH3T3 3.88%

C[C@@H]1O[C@@H](O[C@H]2[C@@H]3C=CO[C@@H](O[C@@H]4O[C@H](CO)[C@@H](O)[C@H](O)[C@H]4O)[C@@H]3[C@@]3(CO)O[C@@H]23)[C@H](O)[C@H](OC(=O)/C=C/c2ccc(O)cc2)[C@H]1OC(=O)/C=C/c1ccc(O)cc1
inactive: CRL-7250 4.25% | HEK293 -0.28% | HaCat | KB-3-1 2.65% | NIH3T3 -10.1%

O=C1C[C@@]2(C(=O)N1)C(=O)N(Cc1ccc(Br)cc1F)C(=O)c1cccn12
inactive: CRL-7250 -0.124% | HEK293 | HaCat -21% | KB-3-1 1.61% | NIH3T3 1.31%

COc1cc(/C=C/CO[C@@H]2O[C@H](CO)[C@@H](O)[C@H](O)[C@H]2O)cc(OC)c1O[C@@H]1O[C@H](CO)[C@@H](O)[C@H](O)[C@H]1O
inactive: CRL-7250 -7.94% | HEK293 -7.31% | HaCat | KB-3-1 | NIH3T3

COC(=O)C(CC1CCCC1)c1ccc(S(C)(=O)=O)cc1 (stereo not given)
inactive: CRL-7250 | HEK293 0.176% | HaCat | KB-3-1 | NIH3T3 2.5%

CC(C)(O)C(O)C(=O)OCc1ccc(O[C@@H]2O[C@H](CO)[C@@H](O)[C@H](O)[C@H]2O)cc1 (stereo not given in full)
inactive: CRL-7250 -9.18% | HEK293 2.94% | HaCat | KB-3-1 | NIH3T3 -2.16%

CC(C)C1CCC(CO)=CC1/C=C(\CO)C(=O)OCC1(O)CCC(C(C)C)C2C=C(C(=O)O)COC(=O)C21 (stereo not given)
inactive: CRL-7250 | HEK293 | HaCat -2.47% | KB-3-1 | NIH3T3 -0.853%

CC1(C)C(=O)N2c3ccccc3C(O)(CC(C(=O)O)n3cnc4ccccc4c3=O)C2N1O (stereo not given)
inactive: CRL-7250 0.472% | HEK293 -0.978% | HaCat | KB-3-1 4.14% | NIH3T3 1.17%

CC(C)C1NC(=O)CNC(=O)C2CCCN2C(=O)C(Cc2c[nH]c3ccccc23)NC(=O)CNC(=O)C(C(O)c2ccc(O)cc2)NC(=O)CNC1=O (stereo not given) (cyclo(G[ξTyr(βOH)]GWPGV); configuration not given here)
inactive: CRL-7250 -8.12% | HEK293 1.2% | HaCat | KB-3-1 2.88% | NIH3T3

C=C1C(OC(C)=O)CCC2(C)CC3(O)OC(=O)C(C)=C3CC12 (stereo not given)
inactive: CRL-7250 | HEK293 -4.29% | HaCat -1.9% | KB-3-1 | NIH3T3

COc1cc([C@H]2OC[C@](O)(Cc3ccc(O[C@@H]4O[C@H](CO)[C@@H](O)[C@H](O)[C@H]4O)c(OC)c3)[C@@H]2CO)ccc1O
inactive: CRL-7250 -8.35% | HEK293 1.25% | HaCat | KB-3-1 0.848% | NIH3T3

C[C@]12CC[C@@H]3c4ccc(O)cc4CC[C@H]3[C@@H]1C[C@@H](O[C@@H]1O[C@H](C(=O)O)[C@@H](O)[C@H](O)[C@H]1O)[C@@H]2O
inactive: CRL-7250 2.29% | HEK293 -7.39% | HaCat | KB-3-1 4.13% | NIH3T3 -7.98%

C/C=C/C=C/C(O)=C1/C(=O)[C@]2(C)C(=O)[C@@](C)(O)[C@H]1[C@H]([C@@]1(C)OC(=O)C(C)=C1O)[C@H]2C(=O)CC/C=C/C
inactive: CRL-7250 | HEK293 -3.93% | HaCat | KB-3-1 | NIH3T3

c1cc(-c2cc(C3CCNCC3)[nH]n2)ccn1
inactive: CRL-7250 -3.47% | HEK293 -20.2% | HaCat | KB-3-1 2.66% | NIH3T3

FC(F)(F)Oc1ccc(-c2ccc3nnc(C(F)(F)F)n3c2)cc1
inactive: CRL-7250 -1.14% | HEK293 -7.41% | HaCat -4.75% | KB-3-1 | NIH3T3

CC1=C2CC(O)(C(C)(C)O)C(O[C@@H]3O[C@H](CO)[C@@H](O)[C@H](O)[C@H]3O)CC(C)C2CC1=O (stereo not given in full)
inactive: CRL-7250 2.9% | HEK293 -24.8% | HaCat | KB-3-1 7.73% | NIH3T3

C=C1CCc2occ(C)c2[C@H]2[C@H]1[C@@]13O[C@@]1(C[C@@H](C)[C@H]3OC(C)=O)[C@H]1O[C@@]21C
inactive: CRL-7250 2.94% | HEK293 | HaCat -22% | KB-3-1 | NIH3T3 -1.13%

O=C(OC[C@H]1O[C@@H](Oc2ccccc2CO)[C@H](O)[C@@H](O)[C@@H]1O)c1ccccc1
inactive: CRL-7250 -0.775% | HEK293 0.13% | HaCat 0.855% | KB-3-1 3.27% | NIH3T3

CC1CCC2(NC1)OC1C(O)C3C4CCC5CC(O[C@@H]6O[C@H](CO)[C@@H](O)[C@H](O)[C@H]6O[C@@H]6O[C@@H](C)[C@H](O)[C@@H](O)[C@H]6O)CCC5(C)C4CCC3(C)C1C2C (stereo not given in full)
inactive: CRL-7250 -4.87% | HEK293 2.08% | HaCat | KB-3-1 -0.386% | NIH3T3

CC1CCC2(C(=O)OC3OC(CO)C(O)C(O)C3O)CCC3(C)C(=CCC4C5(C)CCC(O)C(C)(CO)C5CCC43C)C2C1(C)O (stereo not given)
inactive: CRL-7250 | HEK293 -1.85% | HaCat | KB-3-1 | NIH3T3
